Bioassay records from PubChem BioAssay.
CYP2C19 inh: human CYP2C19 inhibition | P33261 | CYP2C19 Supersomes, luciferin-H EGE luminescence, 30 min | inhibition, % at 5 µM | 96,000 compounds, 21% hits;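 active = CYP2C19 inhibition above a set limit at 5 µM in the primary screen, cut at about 50% in these data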;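 note: plate controls were negative control wells for no effect and 2.5 mM tranylcypromine positive control for full effect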
Target sequence (P33261 whole entry, looked up): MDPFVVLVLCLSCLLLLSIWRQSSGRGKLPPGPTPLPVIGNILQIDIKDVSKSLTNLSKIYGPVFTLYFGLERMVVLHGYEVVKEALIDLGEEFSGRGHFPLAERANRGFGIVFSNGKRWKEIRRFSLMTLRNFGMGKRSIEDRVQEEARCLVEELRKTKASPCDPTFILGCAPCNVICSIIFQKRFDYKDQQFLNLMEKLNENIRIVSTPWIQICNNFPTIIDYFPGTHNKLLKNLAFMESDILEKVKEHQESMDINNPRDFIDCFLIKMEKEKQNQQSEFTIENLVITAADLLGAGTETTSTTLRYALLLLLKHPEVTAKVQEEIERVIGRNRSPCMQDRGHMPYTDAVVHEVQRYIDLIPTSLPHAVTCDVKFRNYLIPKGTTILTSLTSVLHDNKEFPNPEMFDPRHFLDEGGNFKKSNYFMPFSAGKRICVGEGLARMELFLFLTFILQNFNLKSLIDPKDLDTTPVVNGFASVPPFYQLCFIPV
CYP2C19 activ: cytochrome P450 2C19 (human) activation; P33261; recombinant CYP2C19, luciferin-H EGE luminescence; active compounds read high; 0 = fully inhibited enzyme, 1 = untreated enzyme; activation factor at 5 µM; 96,000 tested, under 10 active;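 active = activation factor of at least 2 at 5 µM in the primary screen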;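 note: 0 = wells with 2.5 mM tranylcypromine and 1 = vehicle-only wells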
PostGolgi yeast: growth inhibition of a yeast mutant, post-Golgi transport screen; post-Golgi transport phenotypic cell assay; 98,000 compounds, 0.9% hits; inhibition, % at 10 µM;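 note: yeast cells grown in 1536-well plates; yeast grown about 18 h at 30C before absorbance read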
PostGolgi ctrl: inhibits growth of the yeast control strain; efflux-deficient yeast background strain, growth absorbance A615, 16 h; inhibition, % at 10 µM; 98,000 compounds, 5% hits; AID 738
CYP2C9 inh: human CYP2C9 inhibition; inhibition, % at 5 µM; 96,000 compounds, 20% hits; AID 777; CYP2C9 Supersomes, luciferin-H conversion, luminescence;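 active = blocking of liver enzyme CYP2C9 beyond about 50% at 5 µM, limit read from the data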
CYP2C9 act: increases human cytochrome P450 2C9 activity; P11712; activation factor at 5 µM; 96,000 compounds, 1.4% hits; recombinant CYP2C9, luciferin-H conversion, luminescence; active compounds read high; factor 1 = untreated enzyme, 0 = blocked; AID 1024;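 active = activation factor of 2 or more for CYP2C9 at a 5 µM dose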;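 note: 0 = sulfaphenazole-blocked wells and 1 = vehicle-only wells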
* marks the source's active call; other numbers are inactive results; nt = not tested or not shown. The list is not random: actives were taken first. Their share in the collection is about 32%. Cut-off read from the data, not from the text of the source, unless noted: active = inhibition above about 30%; inactive = the rest.

SMILES	CYP2C19 inh	CYP2C19 activ	PostGolgi yeast	PostGolgi ctrl	CYP2C9 inh	CYP2C9 act
CC(C)(C)OC(=O)NNC(=O)c1ccc(Cl)cc1	46	0.5	-9	-3	24	0.8
Cc1ccc(CSCc2nnc(SCC(=O)N3CCN(c4ccccc4)CC3)n2C)cc1	60*	0.4	2	11	78*	0.2
O=C(NCC(=O)N(c1cccc(F)c1)C(C(=O)NCC1CCCO1)c1ccccc1)c1ccco1 (stereo unspecified)	-13	1.1	-7	-6	-13	1.1
CCn1c2ccccc2c2cc(N)ccc21	93*	0.1	2	11	19	0.8
CC1CC(C)CN(C(=O)c2ccc3c(c2NCCO)C(=O)c2ccccc2C3=O)C1 (stereo unspecified)	94*	0.1	1	14	95*	0.1
COc1ccc(OCCN2CCN(C3CC(=O)N(CCC(C)C)C3=O)CC2)cc1 (stereo unspecified)	25	0.7	3	14	3	1
CCc1nnc(NC(=O)CSc2nnc(CNc3cccc(C)c3)n2-c2ccccc2)s1	51*	0.5	4	-4	77*	0.2
COc1cc(C(=O)Nc2sc3c(c2C#N)CCN(C(C)=O)C3)cc(OC)c1OC	1	1	2	31*	42	0.6
CCCn1c(=O)c2ccccc2n2c(SCCOc3ccccc3F)nnc12	56*	0.4	-23	26	46	0.5
O=C(NCCCn1ccnc1)c1cc2c(s1)CCCCC2	93*	0.1	-21	15	73*	0.3
CCc1ccc(C(=O)N2CCC(c3nc4ccccc4s3)CC2)cc1	39	0.6	-6	37*	76*	0.2
CCCC(=O)Nc1ccc(C(=O)NNC(=O)COc2ccc(Br)c(C)c2)cc1	0	1	-2	5	4	1
CCOCC(=O)N1CCc2ccccc21	4	1	1	1	-6	1.1
COC(=O)C(C)NS(=O)(=O)c1ccc(NC(C)=O)cc1 (stereo unspecified)	14	0.9	16	0	14	0.9
O=C(NCc1ccc2c(c1)OCO2)c1ccc(-n2cnnn2)cc1	16	0.8	41*	1	-21	1.2
CC1CC1C(=O)Nc1nc(-c2ccccn2)cs1 (stereo unspecified)	30	0.7	-16	7	34	0.7
COc1ccc(N(CC(=O)NCc2cccc(OC)c2)S(=O)(=O)c2c(C)noc2C)cc1	92*	0.1	6	12	64*	0.4
Cc1csc(NC(=O)C2CCCN(S(=O)(=O)c3ccc(Br)s3)C2)n1 (stereo unspecified)	92*	0.1	-2	20	94*	0.1
COCCN(C(=O)Nc1ccc(OC)cc1OC)C1CCN(C(C)=O)CC1	-11	1.1	5	-1	1	1
CCCc1cc2c(cc1NC(=O)c1ccccc1C)OCO2	95*	0	0	1	28	0.7
O=C(CNC(=O)c1ccc(Cl)cc1Cl)NCCCn1ccnc1	69*	0.3	0	-3	51*	0.5
COc1c(Cl)cc(Cl)cc1/C=N/n1cnnc1	-2	1	2	6	-1	1
CCn1c(=O)c(C(=O)NCc2ccccn2)c(O)c2ccccc21	22	0.8	-5	6	-55	1.5
CCOC(=O)c1c(C)[nH]c(C(=O)CSc2nnc(CC(C)c3ccccc3)o2)c1C (stereo unspecified)	32	0.7	-6	-2	71*	0.3
COC(=O)CSc1nnc(-c2ccncc2)n1N	25	0.7	-2	0	7	0.9
SMILES	CYP2C19 inh	CYP2C19 activ	PostGolgi yeast	PostGolgi ctrl	CYP2C9 inh	CYP2C9 act
C/C(Cl)=C/Cn1c(NCCCn2ccnc2)nc2c1c(=O)[nH]c(=O)n2C	52*	0.5	-2	9	90*	0.1
COc1ccc(N(CC(=O)NC(C)C)S(=O)(=O)c2ccc(NC(C)=O)cc2)cc1	88*	0.1	0	1	93*	0.1
COc1ccc2c(c1)-c1c(sn(-c3ccc(OC)c(OC)c3)c1=S)C(C)(C)N2	25	0.7	-7	38*	59*	0.4
COc1ccccc1N1CCN(C(=O)C2CCN(S(=O)(=O)c3ccc(Cl)cc3)CC2)CC1	20	0.8	4	27	21	0.8
CCOC(=O)C1=C(C)S/C(=C\N(C)C)C1=O	-12	1.1	13	-7	-17	1.2
Cc1ccc(NC(=O)c2ccccc2N(C)S(C)(=O)=O)cc1C	50*	0.5	2	5	-5	1
O=c1oc(Nc2cccc(F)c2)nc2ccccc12	4	1	-1	18	8	0.9
